Pf apPOL inh – Pf-apPOL inhibitors, biochemical, fluorescence. Plasmodium falciparum apicoplast DNA polymerase (apPOL). Recombinant Pf-apPOL, molecular beacon fluorescence, 1.5 h. inhibition, % at 10 µM. hit rate 0.25% among 210,000
mHTT-CaM PPI inh – mutant huntingtin-calmodulin interaction inhibitors – biochemical, AlphaScreen, primary screen | hit rate 3.6% among 190,000 | P42858 | AID 1671202, 2021 | inhibition, % at 15 µM | AlphaScreen His-mHTT/GST-CaM binding, luminescence;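 also: 0% = both proteins with DMSO and 100% = one protein alone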
Target sequence (P42858 whole entry, looked up, stated change not applied): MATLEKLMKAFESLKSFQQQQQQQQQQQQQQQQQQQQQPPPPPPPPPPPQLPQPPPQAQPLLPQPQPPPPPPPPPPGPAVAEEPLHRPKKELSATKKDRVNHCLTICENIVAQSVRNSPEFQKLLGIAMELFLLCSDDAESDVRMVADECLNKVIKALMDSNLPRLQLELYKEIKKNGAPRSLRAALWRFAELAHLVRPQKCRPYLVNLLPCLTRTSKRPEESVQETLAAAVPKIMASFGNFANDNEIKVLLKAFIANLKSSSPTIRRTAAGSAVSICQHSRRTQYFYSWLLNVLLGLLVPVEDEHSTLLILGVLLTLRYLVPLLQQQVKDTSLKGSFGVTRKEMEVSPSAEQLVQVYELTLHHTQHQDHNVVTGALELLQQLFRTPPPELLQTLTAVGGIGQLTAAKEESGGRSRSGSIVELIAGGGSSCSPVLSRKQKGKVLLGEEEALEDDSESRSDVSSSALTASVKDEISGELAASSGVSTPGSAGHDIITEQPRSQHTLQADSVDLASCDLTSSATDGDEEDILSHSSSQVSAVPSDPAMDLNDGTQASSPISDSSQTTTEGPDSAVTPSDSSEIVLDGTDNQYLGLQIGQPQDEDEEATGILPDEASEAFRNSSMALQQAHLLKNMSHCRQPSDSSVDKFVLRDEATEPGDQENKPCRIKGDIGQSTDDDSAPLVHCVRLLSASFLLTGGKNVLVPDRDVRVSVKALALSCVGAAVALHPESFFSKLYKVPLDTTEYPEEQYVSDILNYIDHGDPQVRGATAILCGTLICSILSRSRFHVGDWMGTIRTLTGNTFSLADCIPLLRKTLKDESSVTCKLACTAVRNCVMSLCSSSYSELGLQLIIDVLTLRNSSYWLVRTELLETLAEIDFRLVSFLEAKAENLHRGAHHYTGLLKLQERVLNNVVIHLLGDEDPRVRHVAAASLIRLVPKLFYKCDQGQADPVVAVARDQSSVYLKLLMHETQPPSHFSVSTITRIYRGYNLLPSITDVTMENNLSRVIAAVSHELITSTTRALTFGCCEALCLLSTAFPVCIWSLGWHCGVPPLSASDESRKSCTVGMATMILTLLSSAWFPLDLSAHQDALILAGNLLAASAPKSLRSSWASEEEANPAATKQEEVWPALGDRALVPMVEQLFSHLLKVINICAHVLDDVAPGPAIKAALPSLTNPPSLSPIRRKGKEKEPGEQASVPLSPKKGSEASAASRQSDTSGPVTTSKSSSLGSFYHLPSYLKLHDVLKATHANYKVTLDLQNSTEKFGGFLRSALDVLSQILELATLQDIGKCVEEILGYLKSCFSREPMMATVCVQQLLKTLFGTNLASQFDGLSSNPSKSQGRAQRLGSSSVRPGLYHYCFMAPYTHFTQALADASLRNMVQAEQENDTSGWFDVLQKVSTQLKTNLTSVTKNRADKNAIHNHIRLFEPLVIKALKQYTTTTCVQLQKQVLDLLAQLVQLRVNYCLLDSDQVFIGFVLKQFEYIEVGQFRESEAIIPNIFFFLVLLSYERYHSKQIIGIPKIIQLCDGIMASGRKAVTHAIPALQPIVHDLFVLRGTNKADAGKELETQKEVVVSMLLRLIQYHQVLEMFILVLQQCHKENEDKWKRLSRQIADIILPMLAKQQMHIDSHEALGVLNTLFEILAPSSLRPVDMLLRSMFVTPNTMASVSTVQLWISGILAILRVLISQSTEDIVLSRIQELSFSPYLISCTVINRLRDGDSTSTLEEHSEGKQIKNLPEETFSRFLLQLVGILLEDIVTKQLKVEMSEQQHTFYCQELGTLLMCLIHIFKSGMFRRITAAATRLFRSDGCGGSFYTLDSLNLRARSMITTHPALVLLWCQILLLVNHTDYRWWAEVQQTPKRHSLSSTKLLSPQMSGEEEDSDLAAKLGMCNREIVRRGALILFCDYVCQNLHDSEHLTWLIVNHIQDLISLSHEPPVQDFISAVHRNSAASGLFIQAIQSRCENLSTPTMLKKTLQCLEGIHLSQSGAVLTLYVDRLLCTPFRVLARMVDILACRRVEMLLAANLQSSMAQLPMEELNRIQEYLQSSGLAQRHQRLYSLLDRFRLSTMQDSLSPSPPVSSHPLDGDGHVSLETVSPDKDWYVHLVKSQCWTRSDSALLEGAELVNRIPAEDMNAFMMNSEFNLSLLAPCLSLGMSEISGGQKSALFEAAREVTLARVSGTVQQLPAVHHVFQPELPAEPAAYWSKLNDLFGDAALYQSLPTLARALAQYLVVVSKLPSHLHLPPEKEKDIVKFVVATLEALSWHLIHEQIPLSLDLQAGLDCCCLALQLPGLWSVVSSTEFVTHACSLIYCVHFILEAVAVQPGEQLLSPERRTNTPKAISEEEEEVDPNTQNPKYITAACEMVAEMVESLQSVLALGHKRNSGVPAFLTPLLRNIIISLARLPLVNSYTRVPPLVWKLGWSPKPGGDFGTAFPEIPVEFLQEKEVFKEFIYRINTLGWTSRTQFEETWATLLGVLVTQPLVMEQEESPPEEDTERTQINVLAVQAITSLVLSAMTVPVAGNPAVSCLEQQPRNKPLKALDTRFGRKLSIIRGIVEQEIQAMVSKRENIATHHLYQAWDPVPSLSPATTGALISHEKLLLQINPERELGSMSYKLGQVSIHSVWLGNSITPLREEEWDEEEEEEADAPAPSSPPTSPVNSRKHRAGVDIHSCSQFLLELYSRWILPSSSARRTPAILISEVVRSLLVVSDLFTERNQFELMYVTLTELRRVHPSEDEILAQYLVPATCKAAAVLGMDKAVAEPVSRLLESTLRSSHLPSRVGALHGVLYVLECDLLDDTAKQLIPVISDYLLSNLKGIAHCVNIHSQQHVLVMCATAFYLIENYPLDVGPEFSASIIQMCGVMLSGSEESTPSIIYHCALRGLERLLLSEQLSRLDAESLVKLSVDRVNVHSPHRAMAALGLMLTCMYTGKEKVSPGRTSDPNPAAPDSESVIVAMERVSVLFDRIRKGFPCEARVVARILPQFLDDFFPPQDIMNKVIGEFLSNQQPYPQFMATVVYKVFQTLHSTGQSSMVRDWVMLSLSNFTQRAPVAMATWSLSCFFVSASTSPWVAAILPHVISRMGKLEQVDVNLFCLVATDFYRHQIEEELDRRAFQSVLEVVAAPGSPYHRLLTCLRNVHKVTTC
Active calls of the source: *; i = inactive; x = not tested or not shown; ! = not active in a repeat. Only some compounds are listed: those with a hit (about 3.5% of all), similar ones and a draw of the others. Rule as the data show it: active = inhibition above about 50%; inactive = the rest.

SMILES | Pf apPOL inh | mHTT-CaM PPI inh
COc1ccc(NC2=C(N(C)C)C(=O)c3ccccc3C2=O)cc1 | -5 | 63*
CC(C)NCC(O)COC(C)(C)C (centres undefined) | -9 | 0
Cc1nc2c(SCC(=O)Nc3ccc4c(c3)OCO4)nnc(-c3ccccc3)c2s1 | 11 | 30
Cc1nc(-c2ccccc2)sc1C(=O)N1CCC(CC(=O)NC2CCCC2)CC1 | -4 | 13
Cc1ccc(C(c2ccc(C)o2)c2cc([N+](=O)[O-])cc(Br)c2O)o1 | -4 | 65*
CCOC(=O)N1CCN(C(=O)C2CCCN(c3cnn(C)c(=O)c3)C2)CC1 (centres undefined) | -3 | 1
COc1ccc(C2/C=C\CN(Cc3ccccc3)[C@@H](C)C(=O)N2Cc2ccc(F)cc2)cc1 (some centres undefined) | 1 | 73*
Cc1cccc(NC(=O)NCc2ccc3c(c2)cc(C)n3C)c1 | -30 | 50*
CCOC(CCn1c(SCC(=O)N2CCCCCC2)nc2ccccc2c1=O)OCC | -10 | 4
Cc1ccccc1C1CCCN1C(=O)c1c(F)cccc1F (centres undefined) | 1 | 10
O=C(CC1CCCCC1)N1CCN(c2nnc3c(Cl)cccn23)CC1 | -10 | 60*
CN1CCN(c2ncncc2N2CCC(C(=O)NCc3ccc(Cl)cc3)CC2)CC1 | -3 | 98*
CN(C)c1ccc(CCCNC(=O)C(=O)NCc2ccc(F)cc2)cc1 | 2 | 0
O=C(Cn1c(=O)n(-c2ccccc2)c2ncccc21)NC1CC1 | 0 | -3
CCCN1C(=O)/C(=C\c2nc3ccccc3c(=O)[nH]2)c2ccccc21 | 2 | 37
CCN(CC)c1ccc(C2Oc3nc(SC)nnc3-c3ccccc3N2C(C)=O)c(OC)c1 (centres undefined) | -10 | 59*
Cn1cc(CN2CCC(C(=O)N3CCC4(CC3)OCCO4)CC2)c2cc(Cl)ccc21 | 2 | 4
Cc1oc2ccn(Cc3ccccc3F)c(=O)c2c1C(=O)N1CCCC(C)C1 (centres undefined) | -1 | 11
COc1ccc(C=Nc2ccc(O)cc2)c(OC)c1 | -7 | 71*
Cc1nn(C)c(C)c1S(=O)(=O)N1CCCCC1c1nncn1C (centres undefined) | 6 | -3
CC(C)C[C@@H](COCc1cccc(Cl)c1)N1CCN(C(=O)c2cccc(C(F)(F)F)c2)CCC1=O | -3 | 87*!
Oc1ccc(C2Oc3ccccc3C3CC(c4cccs4)=NN32)cc1 (centres undefined) | -6 | 51*
COc1ccc(C2N(c3ccc(OC)c(Cl)c3)C(=O)C3CCCN32)cc1 (centres undefined) | -4 | -3
O=C(CN1C(=O)NC2(CCCCC2)C1=O)NCc1ccco1 | -1 | -7
O=C(NCc1cccnc1)C1CCN(c2cnn(Cc3ccccc3)c(=O)c2)CC1 | -2 | -6
SMILES | Pf apPOL inh | mHTT-CaM PPI inh
CN(C)c1ccc2c(c1)OC(N)=C(C#N)C2c1cc(Br)cs1 (centres undefined) | -5 | 53*
Cc1cnc(NC(=O)c2csc(Nc3ccc(S(C)(=O)=O)cc3)n2)s1 | -6 | 12
O=S(=O)(Nc1ccc(C(F)(F)F)cc1Cl)c1ccc(Cl)cc1 | -11 | x
Cn1cc2c3c(cccc31)CN(C(=O)c1cc(F)cc(F)c1)CC2 | -1 | 30
O=C(Nc1ccc2c(c1)CCC2)c1ccnc(N2CCNC(c3ccccc3)C2)c1 (centres undefined) | -4 | 82*
CCCn1c(-c2cccc(C(=O)N3CCN(C)CC3)c2)nc2cccnc21 | 3 | -8
O=C(Cc1nc(-c2ccccn2)n[nH]1)Nc1ccccc1 | -4 | 73*
Cc1cc(NC(=O)c2ccccc2)cc(C)c1O | -3 | -1
COc1ccc(CCC(=O)NCCCOc2cccc3cccnc23)cc1 | -5 | 2
Cc1ccc(Cl)cc1N1CCN(C(=O)Cc2ccccc2)C(C)C1=O (centres undefined) | -2 | -4
Cc1ccc(NC(=O)N2CCn3cccc3C2C)cc1F (centres undefined) | 79* | 5
CN=C1S/C(=C/c2ccc(C)o2)C(=O)N1C | x | -4
O=C(Cc1ccccc1F)N1CCC(COc2ccccc2C(=O)N2CCCCC2)CC1 | 71* | 1
Cc1ccc(/C=C(/C#N)C(N)=S)s1 | x | 10
CCC(C(=O)NCc1ccsc1)c1ccccc1 (centres undefined) | -5 | -17
Cc1ccc(S(=O)(=O)N(CC(=O)Nc2ccccc2C(N)=O)c2ccccc2Cl)cc1 | -7 | 8
Cc1cc(C)n(-c2nc(C)nc(N)n2)n1 | 7 | 1
O=C1C(=O)N(Cc2ccc(Br)cc2)c2ccc([N+](=O)[O-])cc21 | 2 | 24
O=C(Nc1ccc(N2CCCN(Cc3cccc(F)c3)C2=O)cc1)C1CC1 | 0 | 10
Cc1ccc(NC(=O)Cc2nc(-c3ccccc3)n[nH]2)cc1F | -6 | -4
O=C1S/C(=C\c2ccc(O)cc2)C(=O)N1c1ccccc1 | 0 | 18
COc1cccc(CNC(=O)N2CCCC3(C2)Nc2ccccc2NC3=NC(C)(C)C)c1 (centres undefined) | 4 | 69*
COc1cc(CNc2ccc3cn[nH]c3c2)ccc1O | 0 | 37
Cn1cc(Br)c(C(=O)Nc2ccc(Br)cc2)n1 | -4 | -15
Cn1c(CN2CCN(C(=O)c3ccc([N+](=O)[O-])o3)CC2)nc2ccccc21 | 53* | -5
SMILES | Pf apPOL inh | mHTT-CaM PPI inh
N#Cc1c(SC=C(O)c2cc3ccccc3o2)nc2c(c1C(F)(F)F)CCCC2 | -15 | x
CCOc1ccccc1NC(=O)N1CC2CCCN2c2ccccc21 (centres undefined) | 1 | 80*
CSc1ccc(C2SCC(=O)N2c2ccc(Cl)cc2)cc1 (centres undefined) | -1 | -3
S=c1[nH]nc(-c2ccco2)n1/N=C/c1ccco1 | x | i
O=C1Nc2ccc(Br)cc2/C1=C/c1ccc([N+](=O)[O-])o1 | -7 | 71*
COc1ccc(C(NC(=O)CCc2ccccc2)c2ccc3cccnc3c2O)cc1 (centres undefined) | 10 | 100*
COc1ccccc1C1Oc2ccc(Cl)cc2C2=C1C(c1cccs1)n1ncnc1N2 (centres undefined) | -1 | 23
CN(CC(=O)NC1CCCC1)S(=O)(=O)c1ccc2[nH]c3c(c2c1)CCCC3 | -6 | 18
CCOc1ccccc1C(=O)N1CCC2(CC1)Nc1ccccc1-n1cccc12 | -4 | 16
COc1ccccc1C(=O)N1CCc2c(c(-c3nc(Cc4ccccc4)no3)nn2C)C1 | -3 | 5
CC(C)CC1C(=O)N(Cc2cn(CCC3OCCCO3)nn2)CCS(=O)(=O)N1Cc1ccc(-c2cccc(N(C)C)c2)cc1 (centres undefined) | -2 | 69*
Cc1ccccc1NC(=O)Cc1nc(-c2ccccc2)n[nH]1 | -3 | 4
CN(C)C=Nc1c(C#N)cnn1-c1ccc(Cl)cc1 | -19 | x
Cc1ccccc1NC(=O)C1CC(Cl)=CCC1C(=O)O (centres undefined) | 64* | -4
CN1CCN(c2nc3ccc(OC(=O)c4cccc([N+](=O)[O-])c4)cc3s2)CC1 | -6 | -6
Cc1ccc(N2CCN3c4ccccc4CC(C(=O)N4CCSCC4)C3C2)cc1 (centres undefined) | -1 | 58*
CCOCN(C(=O)CSc1nc2ccccc2[nH]1)c1c(C)cccc1CC | -3 | 15
COCCNC(=O)c1c(NC(=O)c2cccc([N+](=O)[O-])c2)sc2c1CCCC2 | -3 | 2

Source: PubChem BioAssay
